# Compounds with a hit are over-represented: about 1% of the library has one in this group of screens.
# RXFP1 antag: blocks the human relaxin receptor RXFP1; activity change, negative = inhibition, % at 57.5 µM; 0.59% of 350,000 active; Q9HBX9; AID 1259400; HEK293-RXFP1, relaxin-stimulated cAMP HTRF, 30 min; active compounds read low;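 active means activity change of -60% or lower, but not beyond a set lower limit; inconclusive means change between -60% and -40%, or beyond the set limit; inactive means change above -40%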; further: on the % scale 0 is the no-effect control and ±100 the full control effect
# Target sequence (Q9HBX9 whole entry, looked up): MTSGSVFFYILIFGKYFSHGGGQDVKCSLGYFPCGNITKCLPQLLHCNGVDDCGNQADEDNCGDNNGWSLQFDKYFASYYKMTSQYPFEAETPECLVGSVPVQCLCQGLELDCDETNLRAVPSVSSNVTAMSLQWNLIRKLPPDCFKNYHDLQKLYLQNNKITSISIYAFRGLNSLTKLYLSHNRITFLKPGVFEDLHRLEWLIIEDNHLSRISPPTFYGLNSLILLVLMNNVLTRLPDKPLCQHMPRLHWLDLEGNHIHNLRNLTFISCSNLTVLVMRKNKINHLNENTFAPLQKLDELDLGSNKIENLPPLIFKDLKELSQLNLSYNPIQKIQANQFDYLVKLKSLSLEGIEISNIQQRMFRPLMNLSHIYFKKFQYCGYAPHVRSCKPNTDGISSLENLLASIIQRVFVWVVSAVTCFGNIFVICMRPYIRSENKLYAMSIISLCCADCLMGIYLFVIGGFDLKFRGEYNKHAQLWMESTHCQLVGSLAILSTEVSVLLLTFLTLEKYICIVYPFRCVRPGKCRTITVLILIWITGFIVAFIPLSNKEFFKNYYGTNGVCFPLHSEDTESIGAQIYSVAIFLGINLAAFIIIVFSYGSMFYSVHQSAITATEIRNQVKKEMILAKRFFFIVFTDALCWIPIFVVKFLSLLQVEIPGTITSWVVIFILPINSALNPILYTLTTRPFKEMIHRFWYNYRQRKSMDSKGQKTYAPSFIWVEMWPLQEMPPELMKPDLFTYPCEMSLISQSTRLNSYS
# RXFP1 ag: agonists of human relaxin receptor RXFP1. 0.3% of 370,000 active. HEK293T-RXFP1 cAMP TR-FRET, 30 min; response scale: percent of porcine relaxin response, buffer zero. AID 2676. Potency, µM (titrated, usually from 57.5 µM), for inactives: top-dose activation, most hits filed as activators; active means well fitted activation curve with a large enough effect; inconclusive means small, poorly fitted or top-dose-only effect; further: potency means the concentration at half of the fitted maximal effect; on the % scale 0 is the no-effect control and ±100 the full control effect; nearly all actives have a fitted effect of over 60% in size
#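 HEK293 cells stably expressing RXFP1, treated 30 min at 37C with compounds plus PDE4 inhibitor Ro 20174; cAMP measured by HTRF TR-FRET. Normalized to buffer and 29 nM porcine relaxin; EC50 by Hill fit.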
# gsp ag: activates gsp, the McCune-Albright syndrome mutation; gsp mutant cells, cAMP HTRF, 30 min; Potency, µM (doses to about 76.9 µM), for the others: top-dose activation (cAMP increase), most hits filed as activators; 0.13% of 340,000 active; AID 624287; active means well fitted activation curve with a large enough effect; inconclusive means small, poorly fitted or top-dose-only effect, or another doubt; inactive means no such curve, though single readings can be large or run the other way; cell line not stated here;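 further: phosphodiesterase inhibitor Ro 20-1724 added with compounds to block cAMP breakdown; potency means the concentration at half of the fitted maximal effect; nearly all actives have a fitted effect of over 60% in size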
#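 Cells in DMEM/10% FBS with G418 were pretreated with compounds in DMSO plus […] (300 uM stock) for 30 min at 37C. cAMP was measured by HTRF (cAMP-d2 plus anti-cAMP antibody-K) after 30 min at room temperature.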
# TSHR antagonist: antagonists of human thyroid stimulating hormone receptor; TSHR-expressing cells, TSH-stimulated cAMP HTRF, 2 h; active compounds read low; activity change, negative = inhibition, % at 11.5 µM; AID 504810; 0.2% of 330,000 active; P16473;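 active means activity change below a set negative limit, meaning inhibition stronger than a set level, cut at about -70% in these data; inconclusive means activity change between two set negative limits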; further: on the % scale 0 is the no-effect control and ±100 the full control effect
#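 Inhibition of cAMP made by TSHR-expressing cells under TSH stimulation (4nM final, EC80; 2 h, 37 deg C) is quantified with a one-step lysis HTRF kit, anti-cAMP cryptate versus cAMP-d2.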
# gsp antag: antagonizes gsp, the McCune-Albright syndrome mutation; gsp-mutant cells, cAMP HTRF, 30 min; AID 624288; 0.4% of 340,000 active; Potency, µM (series often up to 76.9 µM), inactives show at the highest dose activity change, negative = inhibition, hits mostly inhibitors; calls by dose curve; cell line not stated here;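 further: intracellular cAMP measured with PDE inhibitor Ro 20-1724 present during compound exposure; potency means the concentration at half of the fitted maximal effect; on the % scale 0 is the no-effect control and ±100 the full control effect; nearly all actives have a fitted effect of over 65% in size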
#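 HTRF cAMP measurement after 30 min RT detection following 30 min, 37C compound treatment alongside […] (added as 300 uM solution) in G418-selected cells seeded at 2000/well and grown 16–24 h.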
# * = called active by the depositor; ? = inconclusive; nt = no result given; [ ] = dose if it differs, or a comment.
SMILES,RXFP1 antag,RXFP1 ag,gsp ag,TSHR antagonist,gsp antag
C#CCN(C[C@@H]1[C@@H](OC(=O)Nc2c(C)noc2C)[C@@H](OC(=O)Nc2c(C)noc2C)Cn2c(=O)n(CCCCCC)c(=O)n21)S(=O)(=O)c1ccc(C)cc1,2,nt,-34%,nt,nt
COC(=O)C1=C(C(=O)OC)C2OC1c1cc3ccccc3cc12,-120*,nt,?,nt,-4%
OCC[n+]1c2ccccc2nc2ccc(N3CCOCC3)cc21,?,-3%,-2%[15.4 µM],-71*,?
CN1/C(=C\C=C2C(=O)NC(=S)NC2=O)C(C)(C)c2ccccc21,-13,-5%,-130%,6,50µM*
O=c1c(C2CC(c3ccc(-c4ccc(Br)cc4)cc3)Cc3ccccc32)c(O)sc2ccccc12 (centres undefined),-72*,nt,nt,nt,nt
O=C(CBr)Nc1ccc(Cl)cc1C(=O)c1ccccc1F,-27,nt,nt,nt,nt
CCc1ccc(CN2CCN(Cc3ccc(SC)cc3)CC2)cc1,-62*,0%,3%[15.4 µM],-24,7%
O=C1NC(=O)N(Cc2ccccc2)C(=O)/C1=C\c1ccco1,-20,2%,19%[15.4 µM],3,-16%
O=C(O)c1ccc(/C=C/c2nc3ccccc3c(=O)n2-c2ccc(Br)cc2)cc1,-4,0%,-31%,-8,14µM*
CCCN(CCC)c1c([N+](=O)[O-])cc(S(N)(=O)=O)cc1[N+](=O)[O-],-73*,nt,nt,nt,nt
O=[N+]([O-])c1cc(Cl)c(O)c(-[n+]2c(-c3ccccc3)cc(-c3ccccc3)cc2-c2ccccc2)c1,-5,0%,?,-2,13µM*
COC(=O)C1=C(c2ccc(-c3ccccc3)c(F)c2)C[C@@H]2CC[C@H]1N2C(=O)NC(C)C,nt,0%,-1%,-93*,-22%
CCOc1ccc(-n2nc3c(=S)[nH]nc(C)c3c2C)cc1,-4,5.6µM*,?,62,11%
C[C@H]1O[C@@H](O[C@H]2[C@@H](O)C[C@H](O[C@H]3[C@@H](O)C[C@H](O[C@H]4CC[C@@]5(C)[C@H](CC[C@@H]6[C@@H]5CC[C@]5(C)[C@@H](C7=CC(=O)OC7)CC[C@]65O)C4)O[C@@H]3C)O[C@@H]2C)C[C@H](O)[C@@H]1O,-34,4%,nt,?,4%
CCO[C@H]1O[C@@H]2OC3(C)CC[C@H]4[C@H](C)CC[C@@H]([C@H]1C)[C@@]24OO3,-21,nt,nt,nt,nt
Cc1ccc([C@H]2C[C@@H](O)[C@H](n3cc(COC(=O)c4ccccc4)nn3)CN2CC2CCCCC2)cc1,-1,nt,-24%,nt,nt
Cc1cccc(OCCNc2ncccc2[N+](=O)[O-])c1,-4,nt,9%,nt,nt
Cc1nc2ccccc2c(=O)n1-c1ccc(Br)cn1,1,2%,3%[15.4 µM],1,8%
CCC(=O)O[C@H]1CC[C@H]2[C@@H]3CCC4=CC(=O)CC[C@]4(C)[C@H]3CC[C@]12C,-68*,nt,nt,nt,-13%
C[n+]1c(-c2ccccc2)c2cc(N)ccc2c2ccc(N)cc21,nt,8%,nt,-13,35µM*
COc1ccc(C(O)C(C)NC(C)C(O)c2ccc(OC)cc2)cc1 (centres undefined),-1,nt,26%,nt,1%
C[C@]12CC[C@H]3[C@@H](CCC4=CC(=O)CC[C@@H]43)[C@@H]1CC[C@@H]2OC(=O)CCC1CCCCC1,-11,nt,nt,nt,nt
Cc1ccc([C@H]2N[C@]3(CCCN(Cc4ccc(C(F)(F)F)cc4)C3=O)[C@H]3C(=O)N(Cc4ccccc4)C(=O)[C@@H]23)cc1,11,nt,?,nt,nt
CCC1(CCC(C)C)C(=O)NC(=O)NC1=O,6,nt,nt,nt,nt
Cc1ccccc1C1=NCC(=O)N(CC(=O)N2CCCCC2)c2sc(C)c(C)c21,-6,1%,-29%,-8,7.1µM*
Cc1[nH]n(-c2ccccc2)c(=O)c1C(c1ccc([N+](=O)[O-])cc1)c1c(C)[nH]n(-c2ccccc2)c1=O,-11,0%,?,23,25µM*

# Screens deposited in PubChem BioAssay by National Center for Advancing Translational Sciences (NCATS).
